These results are taken from PubChem BioAssay (NCATS).

“And” between values parts separate entries of the source, which are not always exact repeats. Identical values can stand only once. Inconclusive results are not listed. A structure can be active in one record and inactive in another. The source made the active and inactive calls. Unless noted, calls come from the whole dose curve; as a rule, active = well fitted curve in the direction sought with a large enough effect; inconclusive = small, poorly fitted or top-dose-only effect, or another doubt; inactive = no such curve, though single readings can be large; an effect the other way counts as inactive or inconclusive.

Chain of Catechol O-methyltransferase (Homo sapiens) (P21964 whole entry, looked up): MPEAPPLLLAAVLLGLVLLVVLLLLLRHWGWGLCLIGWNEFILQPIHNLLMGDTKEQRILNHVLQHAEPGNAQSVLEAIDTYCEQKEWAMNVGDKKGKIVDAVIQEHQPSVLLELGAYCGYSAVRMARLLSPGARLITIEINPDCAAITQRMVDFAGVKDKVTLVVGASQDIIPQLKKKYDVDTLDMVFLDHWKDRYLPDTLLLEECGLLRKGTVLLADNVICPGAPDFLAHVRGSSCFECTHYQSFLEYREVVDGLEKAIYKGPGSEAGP
Chain of Rap guanine nucleotide exchange factor 3 (Homo sapiens) (O95398 whole entry, looked up): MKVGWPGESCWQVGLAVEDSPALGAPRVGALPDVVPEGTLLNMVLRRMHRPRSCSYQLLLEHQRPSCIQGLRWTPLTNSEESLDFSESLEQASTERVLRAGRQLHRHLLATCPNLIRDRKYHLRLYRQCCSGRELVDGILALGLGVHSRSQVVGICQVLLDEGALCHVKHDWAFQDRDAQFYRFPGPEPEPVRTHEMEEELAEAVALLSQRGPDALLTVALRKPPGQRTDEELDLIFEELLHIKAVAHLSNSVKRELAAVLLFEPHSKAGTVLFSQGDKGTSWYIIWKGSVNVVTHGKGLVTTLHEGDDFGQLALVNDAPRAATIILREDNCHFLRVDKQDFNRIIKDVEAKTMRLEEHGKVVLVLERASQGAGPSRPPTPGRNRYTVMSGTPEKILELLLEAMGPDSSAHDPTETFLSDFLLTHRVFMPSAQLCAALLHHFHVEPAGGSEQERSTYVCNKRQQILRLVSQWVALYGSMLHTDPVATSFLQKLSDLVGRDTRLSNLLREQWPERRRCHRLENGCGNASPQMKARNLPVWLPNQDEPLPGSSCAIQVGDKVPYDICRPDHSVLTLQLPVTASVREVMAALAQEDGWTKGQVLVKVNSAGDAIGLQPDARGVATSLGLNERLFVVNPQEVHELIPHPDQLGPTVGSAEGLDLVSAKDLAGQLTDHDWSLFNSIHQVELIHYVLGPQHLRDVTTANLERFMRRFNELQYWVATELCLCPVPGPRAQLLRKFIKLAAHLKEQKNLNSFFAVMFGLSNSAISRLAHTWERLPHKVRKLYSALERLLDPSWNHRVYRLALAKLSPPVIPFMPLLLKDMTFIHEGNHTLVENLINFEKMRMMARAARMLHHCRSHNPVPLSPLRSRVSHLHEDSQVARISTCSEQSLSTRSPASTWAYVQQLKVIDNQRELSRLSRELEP
Chain of Nicotinamide N-methyltransferase (Homo sapiens) (P40261 whole entry, looked up): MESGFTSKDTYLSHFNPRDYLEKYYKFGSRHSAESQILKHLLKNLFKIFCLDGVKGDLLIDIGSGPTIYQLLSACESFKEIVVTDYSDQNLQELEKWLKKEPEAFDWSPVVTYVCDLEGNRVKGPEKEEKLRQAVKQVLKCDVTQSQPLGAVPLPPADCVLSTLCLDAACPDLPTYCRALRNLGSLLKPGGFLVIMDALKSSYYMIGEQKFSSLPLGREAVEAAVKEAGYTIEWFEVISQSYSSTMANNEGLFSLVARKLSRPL

System in one test: not listed separately
Briefly: Primary qHTS for inhibitors of nuclear receptor binding SET domain protein 2 (NSD2) in an RCH-ACV wild type WT cells (2C) (AID 1645877). For activity change, negative = cell killing: % is set by controls: 0 for no effect and ±100 for the full control effect. Note: nearly all actives have a fitted effect of over 70% in size. Note: potency is the fitted concentration of half-maximal effect. The settings on record: RCH-ACV (leukaemia line) NSD2 WT (2C) viability, CellTiter-Glo, 72 h; series mostly up to 44.9 µM; activity change, negative = cell killing: at the top concentration. (In general: In qHTS, concentration-response curves come from the screen itself.)
Regarding `CN(C)CCOC(C)(c1ccccc1)c1ccccn1` (configuration not stated), the “activity change, negative = cell killing” value is -7.16% (inactive).

For `C/C(=C(\CCOP(=O)(O)O)SC(=O)c1ccccc1)N(C=O)Cc1cnc(C)nc1N`, the activity change, negative = cell killing was -1.42% [at 4.96 µM] (inactive). In the case of `CCOC(=O)c1ccc(O)cc1`, the “activity change, negative = cell killing” value was -11.6% (inactive). Still for that read-out and setting: in the case of `CCCCCCCCCCCCOS(=O)(=O)O` it was -9.79% (inactive). `CCN(CC)CCNC(=O)c1c(C)[nH]c(/C=C2\C(=O)Nc3ccc(F)cc32)c1C`: the Potency is 2.99 µM (active) and 3.72 µM (active). On to `CSc1ccc2c(c1)N(CCC1CCCCN1C)c1ccccc1S2` (configuration not stated), for which the Potency was 3.76 µM (active). `CC(=O)Oc1c(C)c(C)c2c(c1C)CC[C@@](C)(CCC[C@H](C)CCC[C@H](C)CCCC(C)C)O2`: the “outcome” value is “inactive”.

As for `Cc1cc2nc3c(=O)[nH]c(=O)nc-3n(C[C@H](O)[C@H](O)[C@H](O)CO)c2cc1C`, the “activity change, negative = cell killing” value is 6.84% [at 17.3 µM] (inactive).

For the molecule `CN1CCOC(c2ccccc2)c2ccccc2C1` (configuration not stated), the Potency result is “inactive”. In the case of `Cc1ncc([N+](=O)[O-])n1CC(O)CCl` (configuration not stated), the “activity change, negative = cell killing” value is 1.84% (inactive). Turning to `NC(=O)NNc1ccccc1`, the “activity change, negative = cell killing” value is 5.19% (inactive).

Take `CO/N=C(\C(=O)N[C@@H]1C(=O)N2C(C(=O)O)=C(CSc3nc(=O)c(O)nn3C)CS[C@H]12)c1csc(N)n1`: the “activity change, negative = cell killing” value was -2.55% (inactive). For the molecule `C[C@@H]1C[C@H]2[C@@H]3C[C@H](F)C4=CC(=O)C=C[C@]4(C)[C@@]3(F)[C@@H](O)C[C@]2(C)[C@@]1(O)C(=O)CO`, the Potency was 2.7 nM (active) and 5.2 nM (active). Regarding `CNCCC(Oc1ccc(C(F)(F)F)cc1)c1ccccc1` (configuration not stated), the Potency is 23.7 µM (active).

With `OCCN1CCN(CCCN2c3ccccc3Sc3ccc(Cl)cc32)CC1`, the Potency is 9.44 µM (active). Turning to `O=C(O)c1ccccn1`, the “activity change, negative = cell killing” value is 3.58% (inactive). In the case of `CCOc1nc2cccc(C(=O)O)c2n1Cc1ccc(-c2ccccc2-c2nn[nH]n2)cc1`, the Potency entry was “inactive”. On the same count and under the same terms, then `Nc1ncnc2c1ncn2[C@@H]1O[C@H](CO)[C@@H](O)[C@H]1O`, with 5.96 µM (active) and inactive. As for `CCCCCCCCCCCCCCCC(=O)NCCO`, the “activity change, negative = cell killing” value was 8.8% (inactive). Same read-out and setting: then `CCCCOc1cc(C(=O)OCCN(CC)CC)ccc1N`, with -26.3% (inactive). For `COCCOC(=O)C1=C(C)NC(C)=C(C(=O)OC/C=C/c2ccccc2)C1c1cccc([N+](=O)[O-])c1` (configuration not stated), the Potency is 21.1 µM (active). Take `NCCNCCNCCN`: the “outcome” value was “inactive”.

As for `CN(C)CCCN1c2ccccc2Sc2ccc(Cl)cc21`, the Potency is 13.3 µM (active). With `O=C(O)c1ccccc1O`, the “activity change, negative = cell killing” value is -5.85% (inactive).

The target in a further test is Rap guanine nucleotide exchange factor 3 (Homo sapiens) (UniProt O95398). The experiment in a line: Confirmatory qHTS for antagonist of cAMP-regulated guanine nucleotide exchange factor 3 (EPAC1) (AID 1645880).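 For activity, negative = inhibition: plate controls were DMSO only for no effect and full effect of the ATA control for full effect.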 Note: nearly all actives have a fitted effect of over 55% in size. Note: potency is the fitted concentration of half-maximal effect. Particulars: EPAC1 Rap1B-BODIPY-GDP exchange, fluorescence; series mostly up to 115 µM; activity, negative = inhibition: at the top concentration. In short, it runs like this:
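Released BODIPY-GDP fluoresces less than Rap1-bound BODIPY-GDP; the signal is followed at 480/540 nm at 5-min intervals over 30 min, after 5 min at room temperature. Reactions contain 100 nM EPAC1, 250 nM RAP1B-BODIPY-GDP and 50 uM GDP; results are normalized to ATA and DMSO.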
As for `CCCc1c(OCCCCc2nn[nH]n2)ccc(C(C)=O)c1O`, the Potency is 55.9 µM (active) and inactive. Regarding `Cc1cc2nc3c(=O)[nH]c(=O)nc-3n(C[C@H](O)[C@H](O)[C@H](O)CO)c2cc1C`, the “activity, negative = inhibition” value was 390% (inactive).

Turning to `OCCN1CCN(CCCN2c3ccccc3Sc3ccc(Cl)cc32)CC1`, the “activity, negative = inhibition” value was 6.91% (inactive).

A further test shares this target. The experiment in a line: Confirmatory qHTS for agonist of cAMP-regulated guanine nucleotide exchange factor 3 (EPAC1) (AID 1645881).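 Note: EPAC1 catalysed release of BODIPY-GDP from Rap1B seen as fluorescence loss; 100% = effect of cAMP agonist control; nearly all actives have a fitted effect of over 75% in size.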 Particulars: EPAC1 Rap1B BODIPY-GDP exchange fluorescence; series mostly up to 154 µM; activation: at the top concentration.
Take `CCCc1c(OCCCCc2nn[nH]n2)ccc(C(C)=O)c1O`: the Potency result is “inactive”. Regarding `OCCN1CCN(CCCN2c3ccccc3Sc3ccc(Cl)cc32)CC1`, the “activation” value is 12.7% (inactive).

On to `COCCOC(=O)C1=C(C)NC(C)=C(C(=O)OC/C=C/c2ccccc2)C1c1cccc([N+](=O)[O-])c1` (configuration not stated), for which the “activation” value was -6.12% (inactive).

The next test addresses Catechol O-methyltransferase (Homo sapiens) (UniProt P21964). Briefly: Confirmatory Screen for Target Class Profiling of Small Molecule Inhibitors of Methyltransferases (AID 1745852; calls by dose curve; for activity change, negative = inhibition: % is set by controls: 0 for no effect and ±100 for the full control effect). Particulars: MTase-Glo luminescence, SAH detection, recombinant enzyme; measured here: COMT max response; stronger effect = lower value.
As to `COc1ccc(Cl)cc1C(=O)NCCc1ccc(S(=O)(=O)NC(=O)NC2CCCCC2)cc1`, the activity was -8.62%. Same read-out and setting: then `C[C@]12CC[C@@H]3c4ccc(O)cc4CC[C@H]3[C@@H]1CCC2=O`, with -21.5%; and `CC(C)(C)[C@]1(O)CCN2C[C@H]3c4ccccc4CCc4cccc(c43)[C@@H]2C1`, with -2.14%.

For a further test, the target named is Guanidinoacetate N-methyltransferase (Homo sapiens) (UniProt Q14353). The description is as above. The settings on record: MTase-Glo luminescence, SAH detection, recombinant enzyme; at 57.3 µM (top of the series).
As to `COc1ccc(Cl)cc1C(=O)NCCc1ccc(S(=O)(=O)NC(=O)NC2CCCCC2)cc1`, the activity change, negative = inhibition is -1.47%.

As for `C[C@]12CC[C@@H]3c4ccc(O)cc4CC[C@H]3[C@@H]1CCC2=O`, the activity change, negative = inhibition is -1.67%. For the molecule `CC(C)(C)[C@]1(O)CCN2C[C@H]3c4ccccc4CCc4cccc(c43)[C@@H]2C1`, the activity change, negative = inhibition was found to be 6.2%.

A further test has as its target Nicotinamide N-methyltransferase (Homo sapiens) (UniProt P40261). Described as above. The settings on record: MTase-Glo luminescence, SAH detection, recombinant enzyme; measured here: NNMT max response; stronger effect = lower value.
For the molecule `COc1ccc(Cl)cc1C(=O)NCCc1ccc(S(=O)(=O)NC(=O)NC2CCCCC2)cc1`, the activity was -22.1%. In the case of `C[C@]12CC[C@@H]3c4ccc(O)cc4CC[C@H]3[C@@H]1CCC2=O`, the activity is -55.7%. `CC(C)(C)[C@]1(O)CCN2C[C@H]3c4ccccc4CCc4cccc(c43)[C@@H]2C1`: the activity is -19.3%.

The target of the next test is Phenylethanolamine N-methyltransferase (Homo sapiens) (UniProt P11086). The test is described as above. Particulars: MTase-Glo luminescence, SAH detection, recombinant enzyme; measured here: PNMT max response; stronger effect = lower value.
Chain of Phenylethanolamine N-methyltransferase (Homo sapiens) (P11086 whole entry, looked up): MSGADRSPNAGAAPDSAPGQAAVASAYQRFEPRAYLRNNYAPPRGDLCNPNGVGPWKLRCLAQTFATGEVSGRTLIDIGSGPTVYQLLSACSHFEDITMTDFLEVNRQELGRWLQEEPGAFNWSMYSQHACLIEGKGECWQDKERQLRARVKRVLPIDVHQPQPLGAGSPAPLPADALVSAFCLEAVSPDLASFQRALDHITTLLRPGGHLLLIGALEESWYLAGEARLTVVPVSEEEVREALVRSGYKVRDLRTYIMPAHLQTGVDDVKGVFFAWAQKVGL
Turning to `COc1ccc(Cl)cc1C(=O)NCCc1ccc(S(=O)(=O)NC(=O)NC2CCCCC2)cc1`, the activity was -3.2%. Consider `C[C@]12CC[C@@H]3c4ccc(O)cc4CC[C@H]3[C@@H]1CCC2=O`, for which the activity was -0.307%. As for `CC(C)(C)[C@]1(O)CCN2C[C@H]3c4ccccc4CCc4cccc(c43)[C@@H]2C1`, the activity was -4.4%.

System in another test: not listed separately
Briefly: NCATS anti-infectives library activity on HEK293 viability as a counter-qHTS vs the C. elegans viability qHTS (AID 1745854).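 Note: HEK293 cells exposed to compounds for 24 hr before the viability read; % is set by controls: 0 for no effect and ±100 for the full control effect.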 Particulars: HEK293 viability counter-screen; series mostly up to 41.8 µM; activity change, negative = cytotoxicity: at the top concentration. The method in brief:
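Compound titrations (final up to 41.7 uM) were incubated with HEK293 cells for 24 hr at 37C under 5% CO2. Viable cells were quantified with CellTiter-Glo after 10 min at ambient temperature.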
On to `O=C(O)c1ccccn1`, for which the “activity change, negative = cytotoxicity” value was 11.9% (inactive). The same measure, in the same setting: then `CCOc1nc2cccc(C(=O)O)c2n1Cc1ccc(-c2ccccc2-c2nn[nH]n2)cc1`, with 10.4% (inactive). On the same count and under the same terms, then `CCCCCCCCCCCCCCCC(=O)NCCO`, with 5.15% (inactive); and `CN(C)CCCN1c2ccccc2Sc2ccc(Cl)cc21`, with -16.7% (inactive). Still for that read-out and setting: then `O=C(O)c1ccccc1O`, with -3.62% (inactive).
